Data on 35 compounds can be found in PubChem BioAssay (NCATS).

SMILES strings stand for the structures. Activity calls are given as the source filed them. Calls come from the whole dose curve; as a rule, active = well fitted curve in the direction sought with a large enough effect; inconclusive = small, poorly fitted or top-dose-only effect, or another doubt; inactive = no such curve, though single readings can be large or run the other way.

This assay concerns the target alpha-glucosidase (Oryza sativa, rice) (UniProt Q653V4). Kind of assay: Counterscreen for Glucocerebrosidase Inhibitors: qHTS Assay for Rice alpha-Glucosidase at pH 5.0 (AID 997). To be noted: rice alpha-glucosidase enzyme activity; series mostly up to 76.9 µM. The text has this: NIH Chemical Genomics Center [NCGC]
NIH Molecular Libraries Screening Centers Network [MLSCN]
PI Name: Zheng, Wei [NIH]
Alpha-glucosidase is responsible for hydrolysis of terminal, non-reducing 1,4-linked alpha-D-glucose residues with release of alpha-D-glucose. It is a lysosomal hydrolase that is required for the degradation of a small percentage (1-3%) of cellular glycogen in human. Deficiency of this enzyme results in glycogen-storage disease type II (GSDII), also referred to as Pompe disease, an autosomal recessive disorder. Structurally normal glycogen is accumulated in lysosomes and cytoplasm in affected patients, primarily in muscle tissues. Excessive glycogen storage within lysosomes may interrupt normal functioning of other organelles and leads to cellular injury. In turn, this leads to enlargement and dysfunction of the entire organ involved (eg, cardiomyopathy and muscle weakness).
It has reported that the improper folding and trafficking of alpha-glucosidase resulted from the genetic mutations may account for a significant number of Prope patients. […] We optimized this alpha-glucosidase assay in 1536-well plate format for identifying the novel small molecule inhibitors with the structures other than the sugar analogs in order to develop the new pharmacological chaperones.
NCGC Assay Protocol Summary:
This is a fluorogenic enzyme assay with 4-methylumbelliferyl-alpha-D-pyranoside as the substrate and rice alpha-glucosidase as the enzyme preparation. Upon the hydrolysis of this fluorogenic substrate, the resulting product, 1. 4-methyllumbelliferone, can be excited at 365 nm and emits at 440 nm which can be detected by a standard fluorescence plate reader. Data were normalized to the controls for basal activity (without enzyme) and 100% activity (with enzyme). In the AC50 values were determined from concentration-response data modeled with the standard Hill equation.
Assay buffer: 50 mM citric acid, 0.005% Tween-20, pH 5.0. (pH 5.0 is an optimal condition for this enzyme assay)
1536-well assay protocol for the human alpha-glucosidase:
(1) Add 2 ul/well of enzyme (4 nM final)
(2) Add 23 nL compounds in DMSO solution. The final titration was 0.7 nM to 77 uM.
(3) Add 1 ul of substrate (400 uM final)
(4) Incubate at room temperature for 20 min.
(5) Add 2 ul stop solution (1M NaOH and 1M Glycine mixture, pH 10)
(6) Detect the assay plate in a ViewLux plate reader (PerkinElmer) with Ex=365 nm and Em=440nm.
Keywords: Alpha-glucosidase, Prope Disease, pharmacological chaperone, chaperone therapy, high throughput screening, alpha-glucosidase inhibitor, MLSMR, MLSCN, NIH Roadmap, qHTS and NCGC
Consider `Clc1cccc(Cl)c1NC1=NCCN1`, for which the result was inactive.

Consider `NS(=O)(=O)c1cc2c(cc1Cl)NC=NS2(=O)=O`, for which the call was inactive.

As for `Cn1cnc([N+](=O)[O-])c1Sc1ncnc2nc[nH]c12`, the compound was called inactive.

With `CC(C)NCC(O)COc1ccc(COCCOC(C)C)cc1` (stereo not given), the compound was classed as inactive.

With `NC(=O)c1cnccn1`, the call was inactive.

With `CNC[C@H](O)c1cccc(O)c1`, the result was inactive.

For `NC[C@H](O)c1ccc(O)c(O)c1`, the compound was called inactive.

Turning to `Cc1[nH]c(=O)c(C#N)cc1-c1ccncc1`, the call was inactive.

Regarding `O=c1n(CCCN2CCN(c3cccc(Cl)c3)CC2)nc2ccccn12`, the result was inactive.

Consider `C1COC(NC(C2CC2)C2CC2)=N1`, for which the outcome was inactive.

In the case of `Cc1cnc(NC(=O)C2=C(O)c3ccccc3S(=O)(=O)N2C)s1`, the outcome was inactive.

Take `O=C1CCc2cc(OCCCCc3nnnn3C3CCCCC3)ccc2N1`: the compound was classed as inactive.

`CCOC(=O)C1=C[C@@]2(CC)CCCN3CCc4c(n1c1ccccc41)[C@H]32`: the call was inactive.

Take `CCCC(CCC)C(=O)O`: the result was inactive.

As to `Cc1cn[nH]c1`, the compound was called inactive.

As for `N=c1nc(N2CCCCC2)cc(N)n1O`, the compound was classed as inactive.

As for `Nc1ccc(S(=O)(=O)Nc2ccnn2-c2ccccc2)cc1`, the compound was called inactive.

With `CC(=O)Oc1ccccc1C(=O)O`, the result was inactive.

For the compound `O=c1[nH]cnc2[nH]ncc12`, the compound was called inactive.

For the compound `CN1CCN(CCCN2c3ccccc3Sc3ccc(C(F)(F)F)cc32)CC1`, the outcome was inactive.

Consider `NCCc1ccc(O)c(O)c1`, for which the compound was classed as inactive.

On to `Cc1ccc(N(CC2=NCCN2)c2cccc(O)c2)cc1`, for which the result was inactive.

With `C[C@]12CCC(=O)C=C1CC[C@@H]1[C@@H]2[C@@H](O)C[C@@]2(C)[C@H]1CC[C@]2(O)C(=O)CO`, the result was inactive.

Turning to `NNCCc1ccccc1`, the outcome was inactive.

Regarding `Nc1nc2ccc(OC(F)(F)F)cc2s1`, the call was inactive.

`Nc1nc2c(ncn2COCCO)c(=O)[nH]1`: the result was inactive.

For the compound `CC(C)(Sc1ccc(CCN(CCCCC2CCCCC2)C(=O)NC2CCCCC2)cc1)C(=O)O`, the outcome was inactive.

With `N[C@@H]1CONC1=O`, the call was inactive.

Take `Cc1oncc1C(=O)Nc1ccc(C(F)(F)F)cc1`: the compound was called inactive.

Take `OC(CN1CCC(Cc2ccc(F)cc2)CC1)c1ccc(Cl)cc1` (stereo not given): the compound was called inactive.

As for `CCOC(=O)N1CCC(=C2c3ccc(Cl)cc3CCc3cccnc32)CC1`, the outcome was inactive.

On to `CCCCNc1cc(C(=O)O)cc(S(N)(=O)=O)c1Oc1ccccc1`, for which the compound was called inactive.

`O=NN(CCCl)C(=O)NCCCl`: the call was inactive.

In the case of `Cc1[nH]c(=O)c(C#N)cc1-c1ccc2nccn2c1`, the outcome was inactive.

Take `NC(N)=NC(=O)c1nc(Cl)c(N)nc1N`: the outcome was inactive.
